# Columns and labels:
# Assay in all cases: DAPPL (digital affinity profiling via proximity ligation, sequencing); 10 mM Tris-HCl pH 7.5, 50 mM NaCl, 1 mM DTT, 4% glycerol, room temperature, 30 min; GST-TFs on glutathione beads, 16-mer random dsDNA library, 0.1% formaldehyde crosslink after washing; high values mean tight binding
# FLI1 = target: T1, FLI1 (Homo sapiens, UniProt Q01543 1-452); conditions: protein: recombinant; tags: N-terminal GST; dsDNA, one strand shown
# T1 sequence: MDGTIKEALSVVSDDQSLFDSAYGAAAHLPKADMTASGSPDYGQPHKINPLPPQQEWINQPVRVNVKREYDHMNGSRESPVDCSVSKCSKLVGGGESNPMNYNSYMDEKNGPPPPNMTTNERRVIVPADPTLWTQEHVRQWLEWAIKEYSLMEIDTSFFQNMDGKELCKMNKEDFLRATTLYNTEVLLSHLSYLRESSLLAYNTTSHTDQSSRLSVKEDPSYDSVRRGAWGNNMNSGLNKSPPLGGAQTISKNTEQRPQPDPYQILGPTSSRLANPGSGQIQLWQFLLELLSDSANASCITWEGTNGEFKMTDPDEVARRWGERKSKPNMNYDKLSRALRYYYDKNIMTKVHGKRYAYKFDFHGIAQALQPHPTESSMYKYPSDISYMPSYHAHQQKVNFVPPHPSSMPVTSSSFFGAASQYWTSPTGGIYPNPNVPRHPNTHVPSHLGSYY
# Summary of the method: (§1)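 Pools were built from human transcription factors expressed in yeast as GST fusions, captured on glutathione beads and DNA-barcoded, along with a tag-only sample. Incubation with 200 nmole of a 16-mer random double-stranded DNA library lasted 30 min at room temperature in Tris/NaCl/DTT/glycerol buffer, and was followed by washing, 0.1% formaldehyde crosslinking, proximity ligation, PCR amplification and Illumina NextSeq500 sequencing. Binding signal is the quotient of each hexamer's read frequency for a factor and its frequency for the tag-only sample.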
# ELK1 = target: T2, ELK1 (Homo sapiens, UniProt P19419 1-428); conditions: protein: recombinant; tags: N-terminal GST; dsDNA, one strand shown
# T2 sequence: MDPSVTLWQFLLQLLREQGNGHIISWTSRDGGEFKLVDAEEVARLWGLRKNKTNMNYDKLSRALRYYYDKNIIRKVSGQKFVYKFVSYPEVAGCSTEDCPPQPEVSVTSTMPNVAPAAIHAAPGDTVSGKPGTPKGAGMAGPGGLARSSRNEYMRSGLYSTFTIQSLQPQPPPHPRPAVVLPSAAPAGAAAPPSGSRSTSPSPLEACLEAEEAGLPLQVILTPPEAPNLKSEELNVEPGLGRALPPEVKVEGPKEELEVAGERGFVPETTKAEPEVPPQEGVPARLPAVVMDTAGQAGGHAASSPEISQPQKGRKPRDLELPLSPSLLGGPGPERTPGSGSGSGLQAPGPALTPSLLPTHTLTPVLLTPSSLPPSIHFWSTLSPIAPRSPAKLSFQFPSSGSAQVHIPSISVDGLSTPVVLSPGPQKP
# Summary of the method: as §1
# ERG = target: T3, ERG (Homo sapiens, UniProt P11308 1-479); conditions: protein: recombinant; tags: N-terminal GST; dsDNA, one strand shown
# T3 sequence: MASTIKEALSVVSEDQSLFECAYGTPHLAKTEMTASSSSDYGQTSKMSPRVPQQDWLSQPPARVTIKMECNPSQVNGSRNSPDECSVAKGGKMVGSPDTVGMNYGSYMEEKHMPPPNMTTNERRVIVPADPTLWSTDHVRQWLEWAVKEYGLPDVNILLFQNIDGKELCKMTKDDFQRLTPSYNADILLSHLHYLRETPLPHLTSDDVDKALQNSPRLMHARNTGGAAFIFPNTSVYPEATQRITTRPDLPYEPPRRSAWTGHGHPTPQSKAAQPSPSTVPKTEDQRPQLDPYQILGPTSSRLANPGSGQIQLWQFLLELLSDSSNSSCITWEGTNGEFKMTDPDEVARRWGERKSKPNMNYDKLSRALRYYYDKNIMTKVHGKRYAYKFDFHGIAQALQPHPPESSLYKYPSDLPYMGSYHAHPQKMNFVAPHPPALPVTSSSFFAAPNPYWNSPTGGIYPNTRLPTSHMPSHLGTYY
# Summary of the method: as §1
# ELF1 = ELF1 (Homo sapiens, UniProt P32519 1-619); conditions: protein: recombinant; tags: N-terminal GST; dsDNA, one strand shown
# Chain of ELF1 (P32519 whole entry): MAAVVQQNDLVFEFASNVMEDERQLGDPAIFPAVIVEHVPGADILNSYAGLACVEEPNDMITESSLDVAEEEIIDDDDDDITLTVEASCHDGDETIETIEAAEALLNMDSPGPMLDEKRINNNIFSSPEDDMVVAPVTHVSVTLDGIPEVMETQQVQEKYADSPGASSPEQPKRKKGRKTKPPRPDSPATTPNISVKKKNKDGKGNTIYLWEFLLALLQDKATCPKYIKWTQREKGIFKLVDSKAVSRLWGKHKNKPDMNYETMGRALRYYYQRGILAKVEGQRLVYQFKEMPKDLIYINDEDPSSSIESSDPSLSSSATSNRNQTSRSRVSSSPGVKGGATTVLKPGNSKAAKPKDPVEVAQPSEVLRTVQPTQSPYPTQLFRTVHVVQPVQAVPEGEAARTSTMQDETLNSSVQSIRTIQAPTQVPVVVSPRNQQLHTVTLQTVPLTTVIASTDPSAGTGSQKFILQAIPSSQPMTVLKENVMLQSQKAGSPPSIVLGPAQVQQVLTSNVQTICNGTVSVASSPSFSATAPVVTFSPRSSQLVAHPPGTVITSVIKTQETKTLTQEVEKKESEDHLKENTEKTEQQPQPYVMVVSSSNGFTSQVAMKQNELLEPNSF
# Summary of the method: as §1
# EHF = target: T4, EHF (Homo sapiens, UniProt Q9NZC4 1-300); conditions: protein: recombinant; tags: N-terminal GST; dsDNA, one strand shown
# T4 sequence: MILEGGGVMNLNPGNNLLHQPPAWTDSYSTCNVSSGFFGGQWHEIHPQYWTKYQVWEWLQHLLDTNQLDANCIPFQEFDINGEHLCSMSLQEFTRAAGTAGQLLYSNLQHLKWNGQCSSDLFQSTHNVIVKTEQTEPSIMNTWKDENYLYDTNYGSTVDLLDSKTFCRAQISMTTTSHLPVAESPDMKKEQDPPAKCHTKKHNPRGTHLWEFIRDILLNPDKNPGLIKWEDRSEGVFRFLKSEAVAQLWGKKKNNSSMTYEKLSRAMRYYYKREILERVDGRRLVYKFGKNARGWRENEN
# Summary of the method: as §1
# SPI1 = SPI1 (Homo sapiens, UniProt P17947 1-270); conditions: protein: recombinant; tags: N-terminal GST; dsDNA, one strand shown
# Summary of the method: as §1
# SPIB = SPIB (Homo sapiens, UniProt Q01892 1-262); conditions: protein: recombinant; tags: N-terminal GST; dsDNA, one strand shown
# Chain of SPIB (Q01892 whole entry): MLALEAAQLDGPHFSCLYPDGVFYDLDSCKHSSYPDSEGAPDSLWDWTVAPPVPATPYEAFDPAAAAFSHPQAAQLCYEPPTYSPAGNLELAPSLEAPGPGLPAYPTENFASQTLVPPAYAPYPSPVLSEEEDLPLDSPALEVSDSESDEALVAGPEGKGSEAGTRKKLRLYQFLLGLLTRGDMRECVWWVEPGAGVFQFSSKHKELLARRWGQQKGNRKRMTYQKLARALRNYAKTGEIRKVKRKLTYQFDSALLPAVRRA
# Summary of the method: as §1
# ELK3 = target: T5, ELK3 (Homo sapiens, UniProt P41970 1-407); conditions: protein: recombinant; tags: N-terminal GST; dsDNA, one strand shown
# T5 sequence: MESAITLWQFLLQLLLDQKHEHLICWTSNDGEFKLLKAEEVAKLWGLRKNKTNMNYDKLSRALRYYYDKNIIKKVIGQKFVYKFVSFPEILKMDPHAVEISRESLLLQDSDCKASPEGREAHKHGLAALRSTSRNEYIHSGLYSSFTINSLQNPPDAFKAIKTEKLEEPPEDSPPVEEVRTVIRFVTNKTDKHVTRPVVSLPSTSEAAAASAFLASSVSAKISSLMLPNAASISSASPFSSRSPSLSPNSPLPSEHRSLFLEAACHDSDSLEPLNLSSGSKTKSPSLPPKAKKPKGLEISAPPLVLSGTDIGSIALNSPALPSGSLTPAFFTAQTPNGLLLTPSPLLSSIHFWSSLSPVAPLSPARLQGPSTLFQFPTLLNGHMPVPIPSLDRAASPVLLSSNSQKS
# Summary of the method: as §1
# FEV = target: T6, FEV (Homo sapiens, UniProt Q99581 1-238); conditions: protein: recombinant; tags: N-terminal GST; dsDNA, one strand shown
# T6 sequence: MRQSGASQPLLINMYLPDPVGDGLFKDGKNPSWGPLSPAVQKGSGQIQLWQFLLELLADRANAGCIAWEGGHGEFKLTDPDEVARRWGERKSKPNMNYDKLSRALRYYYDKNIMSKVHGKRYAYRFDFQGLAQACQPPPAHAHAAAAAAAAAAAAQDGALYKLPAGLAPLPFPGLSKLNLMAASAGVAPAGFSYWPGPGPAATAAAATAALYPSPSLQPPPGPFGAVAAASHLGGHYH
# Summary of the method: as §1
# ETV5 = ETV5 (Homo sapiens, UniProt P41161 1-510); conditions: protein: recombinant; tags: N-terminal GST; dsDNA, one strand shown
# Chain of ETV5 (P41161 whole entry): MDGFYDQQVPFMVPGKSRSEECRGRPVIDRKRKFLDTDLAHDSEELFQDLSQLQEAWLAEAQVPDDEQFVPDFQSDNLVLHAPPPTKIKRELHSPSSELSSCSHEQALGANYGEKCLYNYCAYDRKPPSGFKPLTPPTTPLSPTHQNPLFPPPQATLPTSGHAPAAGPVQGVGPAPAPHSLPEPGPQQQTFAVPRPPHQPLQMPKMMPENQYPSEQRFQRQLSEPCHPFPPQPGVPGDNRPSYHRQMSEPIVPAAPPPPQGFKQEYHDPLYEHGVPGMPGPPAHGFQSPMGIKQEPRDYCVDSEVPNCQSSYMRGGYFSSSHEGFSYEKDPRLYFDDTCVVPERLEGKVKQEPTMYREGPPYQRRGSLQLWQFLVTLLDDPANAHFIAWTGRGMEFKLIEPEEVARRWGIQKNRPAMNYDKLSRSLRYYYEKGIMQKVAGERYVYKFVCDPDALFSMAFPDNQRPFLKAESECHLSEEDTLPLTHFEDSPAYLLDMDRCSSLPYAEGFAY
# Summary of the method: as §1
# HSF1 = HSF1 (Homo sapiens, UniProt Q00613 1-529); conditions: protein: recombinant; tags: N-terminal GST; chain copies: 3; dsDNA, one strand shown
# Chain of HSF1 (Q00613 whole entry): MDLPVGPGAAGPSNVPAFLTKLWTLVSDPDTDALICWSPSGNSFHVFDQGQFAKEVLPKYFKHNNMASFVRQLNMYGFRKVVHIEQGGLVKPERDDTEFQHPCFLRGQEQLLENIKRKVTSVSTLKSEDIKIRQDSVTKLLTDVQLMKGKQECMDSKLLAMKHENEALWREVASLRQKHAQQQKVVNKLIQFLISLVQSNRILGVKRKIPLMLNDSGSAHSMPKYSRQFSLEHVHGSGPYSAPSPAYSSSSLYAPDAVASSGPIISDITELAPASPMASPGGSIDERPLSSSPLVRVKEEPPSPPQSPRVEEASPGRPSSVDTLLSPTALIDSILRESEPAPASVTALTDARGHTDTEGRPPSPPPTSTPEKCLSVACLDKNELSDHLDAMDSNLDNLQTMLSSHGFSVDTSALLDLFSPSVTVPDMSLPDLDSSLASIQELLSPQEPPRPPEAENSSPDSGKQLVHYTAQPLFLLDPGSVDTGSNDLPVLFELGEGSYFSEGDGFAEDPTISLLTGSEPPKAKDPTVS
# Summary of the method: as §1
# SPIC = target: T7, SPIC (Homo sapiens, UniProt Q8N5J4 1-248); conditions: protein: recombinant; tags: N-terminal GST; dsDNA, one strand shown
# T7 sequence: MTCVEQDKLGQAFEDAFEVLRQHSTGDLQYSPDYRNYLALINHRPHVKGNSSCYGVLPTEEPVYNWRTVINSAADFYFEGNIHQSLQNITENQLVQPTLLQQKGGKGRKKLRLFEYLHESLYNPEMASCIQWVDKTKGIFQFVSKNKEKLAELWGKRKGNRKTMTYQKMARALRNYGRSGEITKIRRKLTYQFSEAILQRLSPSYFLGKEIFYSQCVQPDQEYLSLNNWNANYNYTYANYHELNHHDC
# Summary of the method: as §1
# ELF4 = ELF4 (Homo sapiens, UniProt Q99607 1-663); conditions: protein: recombinant; tags: N-terminal GST; dsDNA, one strand shown
# Chain of ELF4 (Q99607 whole entry): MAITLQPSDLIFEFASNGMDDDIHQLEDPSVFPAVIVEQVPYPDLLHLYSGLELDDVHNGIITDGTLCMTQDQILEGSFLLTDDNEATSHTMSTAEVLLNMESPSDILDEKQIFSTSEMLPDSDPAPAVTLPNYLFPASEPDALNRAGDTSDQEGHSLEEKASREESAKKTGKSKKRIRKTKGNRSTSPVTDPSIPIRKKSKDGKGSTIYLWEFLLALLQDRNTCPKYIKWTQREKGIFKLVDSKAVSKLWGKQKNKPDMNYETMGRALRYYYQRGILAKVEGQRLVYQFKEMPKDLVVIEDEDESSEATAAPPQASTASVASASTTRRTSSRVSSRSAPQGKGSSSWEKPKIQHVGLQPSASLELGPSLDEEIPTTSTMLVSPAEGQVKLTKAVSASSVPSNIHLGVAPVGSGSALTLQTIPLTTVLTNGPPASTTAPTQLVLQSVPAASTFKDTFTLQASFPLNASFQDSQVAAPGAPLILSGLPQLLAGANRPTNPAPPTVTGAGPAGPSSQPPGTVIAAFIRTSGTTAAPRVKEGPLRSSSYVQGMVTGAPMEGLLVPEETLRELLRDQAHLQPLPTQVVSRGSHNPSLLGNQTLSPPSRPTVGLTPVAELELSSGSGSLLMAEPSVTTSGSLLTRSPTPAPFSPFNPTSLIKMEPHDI
# Summary of the method: as §1
# ELK4 = target: T8, ELK4 (Homo sapiens, UniProt P28324-2 1-405); conditions: protein: recombinant; tags: N-terminal GST; dsDNA, one strand shown
# T8 sequence: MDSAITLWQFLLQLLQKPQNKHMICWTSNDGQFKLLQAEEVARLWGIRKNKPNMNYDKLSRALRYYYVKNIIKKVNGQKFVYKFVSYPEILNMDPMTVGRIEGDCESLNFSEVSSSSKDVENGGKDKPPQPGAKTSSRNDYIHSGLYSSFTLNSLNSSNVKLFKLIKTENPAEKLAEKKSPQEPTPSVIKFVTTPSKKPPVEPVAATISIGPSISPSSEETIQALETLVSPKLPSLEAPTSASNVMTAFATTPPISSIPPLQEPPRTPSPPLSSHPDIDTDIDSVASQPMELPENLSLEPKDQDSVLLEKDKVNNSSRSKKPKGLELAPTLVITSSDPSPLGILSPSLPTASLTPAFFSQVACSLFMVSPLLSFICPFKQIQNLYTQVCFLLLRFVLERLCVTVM
# Summary of the method: as §1
# ETV2 = target: T9, ETV2 (Homo sapiens, UniProt O00321 1-342); conditions: protein: recombinant; tags: N-terminal GST; dsDNA, one strand shown
# T9 sequence: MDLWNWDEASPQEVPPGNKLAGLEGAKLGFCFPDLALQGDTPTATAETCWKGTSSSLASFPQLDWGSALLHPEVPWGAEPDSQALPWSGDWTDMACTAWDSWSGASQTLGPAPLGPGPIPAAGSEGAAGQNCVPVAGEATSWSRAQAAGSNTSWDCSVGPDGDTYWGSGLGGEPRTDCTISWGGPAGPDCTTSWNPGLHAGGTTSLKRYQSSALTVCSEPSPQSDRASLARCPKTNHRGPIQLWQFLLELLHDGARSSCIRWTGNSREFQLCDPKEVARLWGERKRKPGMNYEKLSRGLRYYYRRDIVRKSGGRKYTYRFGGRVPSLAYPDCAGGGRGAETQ
# Summary of the method: as §1
# ELF3 = target: T10, ELF3 (Homo sapiens, UniProt P78545 1-371); conditions: protein: recombinant; tags: N-terminal GST; dsDNA, one strand shown
# T10 sequence: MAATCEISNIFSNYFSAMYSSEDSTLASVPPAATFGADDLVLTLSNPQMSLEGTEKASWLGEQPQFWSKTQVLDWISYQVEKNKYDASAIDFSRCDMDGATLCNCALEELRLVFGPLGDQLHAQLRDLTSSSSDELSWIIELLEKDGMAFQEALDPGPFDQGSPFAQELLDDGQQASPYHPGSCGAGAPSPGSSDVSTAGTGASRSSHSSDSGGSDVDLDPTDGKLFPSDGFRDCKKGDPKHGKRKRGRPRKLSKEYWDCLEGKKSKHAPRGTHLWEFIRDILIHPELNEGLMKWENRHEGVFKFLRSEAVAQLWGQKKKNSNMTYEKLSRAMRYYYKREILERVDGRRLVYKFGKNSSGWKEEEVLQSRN
# Summary of the method: as §1
# CRX = CRX (Homo sapiens, UniProt O43186 1-299); conditions: protein: recombinant; tags: N-terminal GST; dsDNA, one strand shown
# Chain of CRX (O43186 whole entry): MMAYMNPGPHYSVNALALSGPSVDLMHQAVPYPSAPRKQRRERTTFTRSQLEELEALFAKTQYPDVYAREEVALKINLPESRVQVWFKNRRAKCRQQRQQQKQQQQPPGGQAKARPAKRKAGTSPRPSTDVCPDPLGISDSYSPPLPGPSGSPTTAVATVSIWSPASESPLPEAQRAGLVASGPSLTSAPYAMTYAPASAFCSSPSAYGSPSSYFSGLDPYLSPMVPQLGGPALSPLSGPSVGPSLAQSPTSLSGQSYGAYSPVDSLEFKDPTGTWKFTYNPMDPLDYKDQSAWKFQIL
# Summary of the method: as §1
# ETV1 = ETV1 (Homo sapiens, UniProt P50549 1-477); conditions: protein: recombinant; tags: N-terminal GST; dsDNA, one strand shown
# Chain of ETV1 (P50549 whole entry): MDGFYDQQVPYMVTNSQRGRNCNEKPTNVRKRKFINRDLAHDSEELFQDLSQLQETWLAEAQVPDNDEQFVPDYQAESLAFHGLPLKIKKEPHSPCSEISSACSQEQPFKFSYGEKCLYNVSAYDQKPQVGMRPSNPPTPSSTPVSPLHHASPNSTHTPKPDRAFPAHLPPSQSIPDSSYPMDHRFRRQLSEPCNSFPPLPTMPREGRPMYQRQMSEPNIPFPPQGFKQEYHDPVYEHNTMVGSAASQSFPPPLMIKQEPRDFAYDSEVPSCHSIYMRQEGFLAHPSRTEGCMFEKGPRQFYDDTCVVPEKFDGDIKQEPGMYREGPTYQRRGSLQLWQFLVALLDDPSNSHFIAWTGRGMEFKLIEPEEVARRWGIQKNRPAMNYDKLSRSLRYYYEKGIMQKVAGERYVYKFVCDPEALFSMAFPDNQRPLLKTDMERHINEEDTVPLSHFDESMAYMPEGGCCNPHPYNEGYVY
# Summary of the method: as §1
sequence,measurement,setting,value
CAAATC,binding signal,FLI1,"1.06 fold enrichment (6-mer frequency, TF over GST control)"
same,binding signal,ELK1,"1.08 fold enrichment (6-mer frequency, TF over GST control)"
same,binding signal,ERG,"1.14 fold enrichment (6-mer frequency, TF over GST control)"
same,binding signal,ELF1,"1.16 fold enrichment (6-mer frequency, TF over GST control)"
same,binding signal,EHF,"1.12 fold enrichment (6-mer frequency, TF over GST control)"
same,binding signal,SPI1,"1.04 fold enrichment (6-mer frequency, TF over GST control)"
same,binding signal,SPIB,"1.11 fold enrichment (6-mer frequency, TF over GST control)"
same,binding signal,ELK3,"1.01 fold enrichment (6-mer frequency, TF over GST control)"
same,binding signal,FEV,"1.16 fold enrichment (6-mer frequency, TF over GST control)"
same,binding signal,ETV5,"1.14 fold enrichment (6-mer frequency, TF over GST control)"
same,binding signal,HSF1,"1.29 fold enrichment (6-mer frequency, TF over GST control)"
same,binding signal,SPIC,"1.17 fold enrichment (6-mer frequency, TF over GST control)"
same,binding signal,ELF4,"1.12 fold enrichment (6-mer frequency, TF over GST control)"
same,binding signal,ELK4,"1.17 fold enrichment (6-mer frequency, TF over GST control)"
same,binding signal,ETV2,"1.1 fold enrichment (6-mer frequency, TF over GST control)"
same,binding signal,ELF3,"1.12 fold enrichment (6-mer frequency, TF over GST control)"
same,binding signal,CRX,"1.69 fold enrichment (6-mer frequency, TF over GST control)"
same,binding signal,ETV1,"1.15 fold enrichment (6-mer frequency, TF over GST control)"

# Source: article PMC7862700, “An all-to-all approach to the identification of sequence-specific readers for epigenetic DNA modifications on cytosine”
